Records with an inconclusive call do not appear. Activity calls are given as the source filed them. Rule for the calls, unless noted: active = hit-call score of the fitted dose curve at least 0.9, where 1 is the maximum; inactive = score below 0.9.
What was measured:
[1] = ATG_TAL_CIS: Attagene CIS-FACTORIAL HepG2 Assay for human TAL Basal Promoter (AID 2282966); details: HepG2 Attagene cis-factorial TAL promoter reporter; actives raise or lower the signal;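 note: background control endpoint measuring basal TAL promoter reporter mRNA not a specific factor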
Summary of the method: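 HepG2, transient MRTU transfection, 24 h compound exposure; RNA → oligo(dT) RT → PCR → 6-FAM primer extension → HpaI digest → CE fluorescence. Bidirectional curve fit vs DMSO. Background-control readout.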

[2] = ATG_TGFb_CIS: Attagene CIS-FACTORIAL HepG2 Assay for human Transforming Growth Factor (TGF) (AID 2282967); details: HepG2 Attagene CIS TGFb reporter, mRNA transcription; actives raise or lower the signal
Summary of the method: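 Transient MRTU transfection of HepG2 (FuGene 6). Dose 24 h. TriZol RNA, oligo(dT) RT, PCR, 6-FAM primer extension, HpaI cut, CE. Bidirectional fit, DMSO = baseline.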

[3] = ATG_VDRE_CIS: Attagene CIS-FACTORIAL HepG2 Assay for human Vitamin D Receptor Element (VDRE) (AID 2282968); details: HepG2 VDRE cis-reporter transcription, actives raise or lower the signal
Summary of the method: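 Compounds were applied for 24 h to HepG2 cells transfected with promoter-regulated reporter units. Total RNA was reverse-transcribed, and reporter amplicons were fluorescently labelled and sized by capillary electrophoresis.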

[4] = target: X-box-binding protein 1 (Homo sapiens) (UniProt P17861); experiment: ATG_Xbp1_CIS: Attagene CIS-FACTORIAL HepG2 Assay for human X-box Binding Protein 1 (XBP1) (AID 2282972); details: HepG2 XBP1 cis-element reporter, Attagene multiplex; actives raise or lower the signal
Summary of the method: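 Multiplexed cis-reporter readout in transfected HepG2 liver cells. Exposure lasted 24 hours. Activity in either direction was fitted against DMSO as negative control and baseline.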

[5] = target: Hepatocyte nuclear factor 4-alpha (Homo sapiens) (UniProt P41235); experiment: ATG_HNF4a_TRANS: Attagene TRANS-FACTORIAL HepG2 Assay for human Hepatocyte Nuclear Factor 4 alpha (HNF4a) (AID 2282982; active = hit-call score of the fitted dose curve at least 0.9, where 1 is the maximum); details: HepG2 HNF4a transactivation reporter, mRNA readout
Summary of the method: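 Endpoint reflects transcriptional activation of a GAL4-UAS reporter by an HNF4a-GAL4 chimera in transfected HepG2 cells, 24 h post-dosing. Fluorescence from RT-PCR products separated by capillary electrophoresis; DMSO baseline.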

[6] = target: Nuclear receptor subfamily 4 group A member 2 (Homo sapiens) (UniProt P43354); experiment: ATG_NURR1_TRANS: Attagene TRANS-FACTORIAL HepG2 Assay for human Nuclear Receptor Related Protein 1 (NURR1) (AID 2282985; active = hit-call score of the fitted dose curve at least 0.9, where 1 is the maximum); details: HepG2 Attagene TRANS reporter, mRNA readout
Summary of the method: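 Endpoint: reporter mRNA increase relative to DMSO. HepG2 cells transfected with reporter units, treated 24 h; RNA processed by RT-PCR, labelling, HpaI digestion and capillary electrophoresis.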

[7] = target: Transcriptional activator Myb (Homo sapiens) (UniProt P10242); experiment: ATG_Myb_CIS: Attagene CIS-FACTORIAL HepG2 Assay for human Myeloblastosis (Myb) Proto-Oncogene Transcription Factor (AID 2282986); details: HepG2 Attagene CIS-FACTORIAL Myb reporter transcription; actives raise or lower the signal
Summary of the method: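 In this HepG2 transient-transfection format, cis-regulated reporter mRNA is quantified 24 h post-dosing by RT-PCR with capillary electrophoresis, fitted bidirectionally to DMSO baseline.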

[8] = ATG_M_19_TRANS: Attagene TRANS-FACTORIAL HepG2 Assay for M19 Transcription Factor (Internal Marker) (AID 2282974; active = hit-call score of the fitted dose curve at least 0.9, where 1 is the maximum); details: HepG2 Attagene TRANS-FACTORIAL M19 internal marker reporter
Summary of the method: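 Using RT-PCR and capillary electrophoresis, reporter mRNA from transiently transfected human HepG2 cells was quantified following 24 h exposure; activity was fitted in the positive direction against DMSO.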

[9] = ATG_GAL4_TRANS: Attagene TRANS-FACTORIAL HepG2 Assay for GAL4 (Internal Marker) (AID 2282976; active = hit-call score of the fitted dose curve at least 0.9, where 1 is the maximum); details: HepG2 Attagene TRANS GAL4 internal marker reporter
Summary of the method: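 RT-PCR/capillary electrophoresis readout of reporter mRNA. HepG2, transient MRTU transfection (GAL4-UAS reporters), 24 h compound exposure. Background-control endpoint, positive direction vs DMSO baseline.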

[10] = target: Glucocorticoid receptor (Homo sapiens) (UniProt P04150); experiment: ATG_GR_TRANS: Attagene TRANS-FACTORIAL HepG2 Assay for human Glucocorticoid Receptor (GR) (AID 2282978; active = hit-call score of the fitted dose curve at least 0.9, where 1 is the maximum;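 note: activators score as hits since higher reporter transcript over DMSO is fitted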); details: HepG2 Attagene TRANS GR reporter, mRNA transcription
Summary of the method: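 Exogenous NR-GAL4 fusion activity was assessed through induced GAL4-UAS reporter transcripts in transfected human HepG2 cells, quantified after 24 h by RT-PCR and fluorescent capillary electrophoresis with DMSO as baseline.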

[11] = target: Oxysterols receptor LXR-alpha (Homo sapiens) (UniProt Q13133); experiment: ATG_LXRa_TRANS: Attagene TRANS-FACTORIAL HepG2 Assay for human Liver X Receptor alpha (LXRa) (AID 2282980; active = hit-call score of the fitted dose curve at least 0.9, where 1 is the maximum); details: HepG2 Attagene TRANS reporter, LXRa transactivation
Summary of the method: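 Read-out: reporter transcript levels by RT-PCR plus capillary electrophoresis, fluorescence intensity. Transiently transfected HepG2, exogenous NR-GAL4 chimera, GAL4-UAS reporters; 24 h compound exposure. Activity = increase over DMSO negative control.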

[12] = target: Estrogen receptor (Homo sapiens) (UniProt P03372); experiment: ATG_ERa_TRANS: Attagene TRANS-FACTORIAL HepG2 Assay for human Estrogen Receptor alpha (ERa) (AID 2282970; active = hit-call score of the fitted dose curve at least 0.9, where 1 is the maximum); details: HepG2 Attagene TRANS ERa GAL4 reporter, mRNA
Summary of the method: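 Reporter mRNA induction after 24 hours, detected by fluorescent RT-PCR and capillary electrophoresis, gives the read-out. Cells are HepG2 transiently transfected with GAL4-UAS reporter transcription units responding to chimeric NR-Gal4. Activity is taken as gain of signal over DMSO baseline.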

[13] = target: Bile acid receptor (Homo sapiens) (UniProt Q96RI1); experiment: ATG_FXR_TRANS: Attagene TRANS-FACTORIAL HepG2 Assay for Farnesoid X Receptor (FXR) (AID 2282979; active = hit-call score of the fitted dose curve at least 0.9, where 1 is the maximum;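 note: hits raise reporter mRNA above DMSO so AC50 marks FXR activation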); details: HepG2 Attagene TRANS FXR-GAL4 reporter transcription
Summary of the method: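 Read-out: fluorescent reporter transcripts quantified by capillary electrophoresis after RT-PCR of total RNA. Source cells were HepG2 transiently carrying chimeric NR-GAL4 plus GAL4-UAS reporter units, dosed 24 h. Activity fitted upward relative to DMSO baseline.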

[14] = target: Oxysterols receptor LXR-beta (Homo sapiens) (UniProt P55055); experiment: ATG_LXRb_TRANS: Attagene TRANS-FACTORIAL HepG2 Assay for human Liver X Receptor beta (LXRb) (AID 2282981; active = hit-call score of the fitted dose curve at least 0.9, where 1 is the maximum); details: HepG2 Attagene TRANS GAL4-LXRb reporter, mRNA
Summary of the method: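 Multiplexed reporter assay, HepG2, 24 h dosing. Fluorescence of labelled RT-PCR products after capillary electrophoresis gives transcript level; positive fitting direction relative to DMSO.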

[15] = ATG_M_32_TRANS: Attagene TRANS-FACTORIAL HepG2 Assay for M32 Transcription Factor (Internal Marker) (AID 2282984; active = hit-call score of the fitted dose curve at least 0.9, where 1 is the maximum;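 note: transcript level of a background control reporter unit measured by RT-PCR and capillary electrophoresis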); details: HepG2 Attagene TRANS M32 internal marker reporter
Summary of the method: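 Internal-marker readout from a multiplexed transcription reporter panel. HepG2 cells were transfected with GAL4-UAS reporter units, treated 24 hours, and reporter transcript levels determined by fluorescence after RT-PCR and capillary separation.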

[16] = target: Steroid hormone receptor ERR1 (Homo sapiens) (UniProt P11474); experiment: ATG_ERRa_TRANS: Attagene TRANS-FACTORIAL HepG2 Assay for human Estrogen-Related Receptor alpha (ERRa) (AID 2282971; active = hit-call score of the fitted dose curve at least 0.9, where 1 is the maximum); details: HepG2 Attagene TRANS reporter, ERRa transactivation
Summary of the method: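 Transfected HepG2, 24 h dosing, ERRa-Gal4 chimera driving GAL4-UAS reporter. Readout: reporter mRNA via RT-PCR plus capillary electrophoresis (fluorescence). Positive direction vs DMSO control.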

[17] = target: Estrogen-related receptor gamma (Homo sapiens) (UniProt P62508); experiment: ATG_ERRg_TRANS: Attagene TRANS-FACTORIAL HepG2 Assay for human Estrogen-Related Receptor gamma (ERRg) (AID 2282977; active = hit-call score of the fitted dose curve at least 0.9, where 1 is the maximum;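 note: hits increase reporter signal over DMSO so potencies reflect activators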); details: HepG2 Attagene TRANS reporter, ERRg transactivation
Summary of the method: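 Induction of reporter transcripts through a chimeric NR-Gal4 protein is quantified in transfected human HepG2 liver cells after 24 h chemical exposure, using RT-PCR with capillary electrophoresis detection and DMSO as baseline.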

[18] = ATG_M_06_TRANS: Attagene TRANS-FACTORIAL HepG2 Assay for M06 Transcription Factor (Internal Marker) (AID 2282983; active = hit-call score of the fitted dose curve at least 0.9, where 1 is the maximum); details: HepG2 Attagene TRANS M06 internal marker reporter
Summary of the method: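 Read-out: fluorescent reporter cDNA fragments resolved by capillary electrophoresis after RT-PCR and HpaI cut. Source cells were HepG2 carrying transfected multi-reporter GAL4 constructs, dosed 24 h. Increase over DMSO control analysed.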

Measured: AC50

Sequence of Transcriptional activator Myb (Homo sapiens) (P10242 whole entry, looked up): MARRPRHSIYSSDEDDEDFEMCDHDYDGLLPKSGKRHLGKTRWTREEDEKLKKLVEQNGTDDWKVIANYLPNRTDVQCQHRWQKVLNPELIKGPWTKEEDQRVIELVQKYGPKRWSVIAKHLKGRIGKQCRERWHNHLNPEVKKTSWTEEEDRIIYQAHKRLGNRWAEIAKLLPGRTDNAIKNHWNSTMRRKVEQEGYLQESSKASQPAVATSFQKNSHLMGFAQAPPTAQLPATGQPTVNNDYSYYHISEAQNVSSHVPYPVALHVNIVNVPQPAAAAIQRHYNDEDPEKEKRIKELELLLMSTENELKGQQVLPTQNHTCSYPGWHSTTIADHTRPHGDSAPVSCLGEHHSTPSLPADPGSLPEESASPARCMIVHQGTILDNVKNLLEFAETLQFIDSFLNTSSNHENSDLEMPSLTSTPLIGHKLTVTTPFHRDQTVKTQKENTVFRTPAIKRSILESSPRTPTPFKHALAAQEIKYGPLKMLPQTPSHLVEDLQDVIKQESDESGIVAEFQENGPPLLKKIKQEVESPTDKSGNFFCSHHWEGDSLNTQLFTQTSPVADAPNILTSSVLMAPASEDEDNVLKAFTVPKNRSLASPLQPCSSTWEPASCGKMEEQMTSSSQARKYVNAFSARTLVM
Sequence of Hepatocyte nuclear factor 4-alpha (Homo sapiens) (P41235 whole entry, looked up, the tested form may be a part): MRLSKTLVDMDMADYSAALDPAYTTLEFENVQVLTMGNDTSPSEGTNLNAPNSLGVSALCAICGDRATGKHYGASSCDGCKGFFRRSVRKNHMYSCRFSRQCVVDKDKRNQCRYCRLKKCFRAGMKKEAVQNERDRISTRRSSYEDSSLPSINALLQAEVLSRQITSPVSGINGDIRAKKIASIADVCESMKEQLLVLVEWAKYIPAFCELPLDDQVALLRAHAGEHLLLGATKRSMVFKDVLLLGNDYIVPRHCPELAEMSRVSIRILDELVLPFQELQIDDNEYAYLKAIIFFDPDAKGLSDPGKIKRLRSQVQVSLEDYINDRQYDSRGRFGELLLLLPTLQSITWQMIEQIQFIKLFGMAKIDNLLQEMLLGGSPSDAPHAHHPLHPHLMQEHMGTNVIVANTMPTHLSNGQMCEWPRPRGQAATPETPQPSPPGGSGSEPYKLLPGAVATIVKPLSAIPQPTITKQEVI
Sequence of Oxysterols receptor LXR-alpha (Homo sapiens) (Q13133 whole entry, looked up, the tested form may be a part): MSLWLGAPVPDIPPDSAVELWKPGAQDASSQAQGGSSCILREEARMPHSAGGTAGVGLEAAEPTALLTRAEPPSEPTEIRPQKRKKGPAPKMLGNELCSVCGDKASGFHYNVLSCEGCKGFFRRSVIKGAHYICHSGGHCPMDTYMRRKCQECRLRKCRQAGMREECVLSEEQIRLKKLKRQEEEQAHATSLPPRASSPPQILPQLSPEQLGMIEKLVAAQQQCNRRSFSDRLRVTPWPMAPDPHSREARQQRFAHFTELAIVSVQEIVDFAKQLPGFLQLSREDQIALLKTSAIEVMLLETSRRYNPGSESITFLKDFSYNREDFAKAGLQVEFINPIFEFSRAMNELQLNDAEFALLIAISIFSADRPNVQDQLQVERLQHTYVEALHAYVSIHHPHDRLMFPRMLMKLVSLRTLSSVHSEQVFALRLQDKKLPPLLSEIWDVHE
Sequence of Oxysterols receptor LXR-beta (Homo sapiens) (P55055 whole entry, looked up, the tested form may be a part): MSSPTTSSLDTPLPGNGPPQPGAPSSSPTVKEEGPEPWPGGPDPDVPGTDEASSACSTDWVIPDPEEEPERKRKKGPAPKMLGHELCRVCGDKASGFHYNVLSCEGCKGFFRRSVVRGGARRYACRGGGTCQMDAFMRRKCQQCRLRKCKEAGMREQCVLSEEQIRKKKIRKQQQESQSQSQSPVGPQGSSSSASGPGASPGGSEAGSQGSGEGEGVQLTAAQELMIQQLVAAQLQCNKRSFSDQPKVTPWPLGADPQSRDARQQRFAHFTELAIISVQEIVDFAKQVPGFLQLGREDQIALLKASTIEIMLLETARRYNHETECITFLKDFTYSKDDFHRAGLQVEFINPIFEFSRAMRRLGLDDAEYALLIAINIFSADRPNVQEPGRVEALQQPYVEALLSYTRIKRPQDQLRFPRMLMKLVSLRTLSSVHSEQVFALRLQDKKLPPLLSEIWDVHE
Sequence of X-box-binding protein 1 (Homo sapiens) (P17861 whole entry, looked up): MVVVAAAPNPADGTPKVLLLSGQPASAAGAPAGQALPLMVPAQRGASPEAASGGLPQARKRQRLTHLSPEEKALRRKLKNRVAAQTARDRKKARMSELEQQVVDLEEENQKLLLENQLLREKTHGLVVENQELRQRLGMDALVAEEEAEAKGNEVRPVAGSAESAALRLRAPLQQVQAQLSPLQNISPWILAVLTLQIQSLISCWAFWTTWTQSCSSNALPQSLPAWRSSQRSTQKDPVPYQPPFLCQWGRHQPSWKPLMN
Sequence of Estrogen receptor (Homo sapiens) (P03372 whole entry, looked up, the tested form may be a part): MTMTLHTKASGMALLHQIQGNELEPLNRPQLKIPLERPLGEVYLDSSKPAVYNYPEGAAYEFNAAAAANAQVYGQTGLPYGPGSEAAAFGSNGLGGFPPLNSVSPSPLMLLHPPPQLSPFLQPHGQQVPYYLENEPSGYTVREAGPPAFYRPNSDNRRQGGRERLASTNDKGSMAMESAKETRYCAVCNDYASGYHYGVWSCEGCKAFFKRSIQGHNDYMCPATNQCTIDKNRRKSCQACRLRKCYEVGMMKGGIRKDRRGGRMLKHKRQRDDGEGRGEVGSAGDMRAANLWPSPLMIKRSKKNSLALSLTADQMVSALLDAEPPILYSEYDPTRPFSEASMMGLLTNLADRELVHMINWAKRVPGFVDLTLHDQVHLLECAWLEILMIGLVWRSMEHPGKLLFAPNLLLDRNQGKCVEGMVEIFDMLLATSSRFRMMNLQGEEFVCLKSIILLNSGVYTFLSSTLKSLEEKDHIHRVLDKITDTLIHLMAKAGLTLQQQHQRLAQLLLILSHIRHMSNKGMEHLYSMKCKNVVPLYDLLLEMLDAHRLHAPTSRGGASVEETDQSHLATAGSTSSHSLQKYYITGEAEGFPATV
Sequence of Glucocorticoid receptor (Homo sapiens) (P04150 whole entry, looked up, the tested form may be a part): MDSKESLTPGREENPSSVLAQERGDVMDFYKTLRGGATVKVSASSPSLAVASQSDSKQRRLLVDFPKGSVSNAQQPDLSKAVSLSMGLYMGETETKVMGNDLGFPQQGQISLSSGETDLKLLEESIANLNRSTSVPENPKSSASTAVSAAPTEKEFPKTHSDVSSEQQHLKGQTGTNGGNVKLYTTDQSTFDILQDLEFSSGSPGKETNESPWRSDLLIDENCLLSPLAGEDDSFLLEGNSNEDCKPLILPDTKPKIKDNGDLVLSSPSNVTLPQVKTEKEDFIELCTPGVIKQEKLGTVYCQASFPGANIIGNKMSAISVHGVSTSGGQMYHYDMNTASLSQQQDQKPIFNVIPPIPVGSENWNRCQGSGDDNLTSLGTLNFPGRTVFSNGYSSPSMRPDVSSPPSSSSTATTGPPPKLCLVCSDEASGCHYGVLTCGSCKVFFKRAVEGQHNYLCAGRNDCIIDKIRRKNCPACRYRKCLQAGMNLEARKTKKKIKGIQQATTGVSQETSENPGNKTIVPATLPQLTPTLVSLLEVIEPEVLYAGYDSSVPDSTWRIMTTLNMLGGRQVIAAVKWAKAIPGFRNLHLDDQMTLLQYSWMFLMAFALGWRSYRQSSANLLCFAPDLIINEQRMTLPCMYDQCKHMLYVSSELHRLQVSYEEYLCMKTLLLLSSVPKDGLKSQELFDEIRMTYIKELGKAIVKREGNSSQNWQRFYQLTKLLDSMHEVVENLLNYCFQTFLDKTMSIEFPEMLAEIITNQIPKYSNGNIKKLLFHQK
Sequence of Nuclear receptor subfamily 4 group A member 2 (Homo sapiens) (P43354 whole entry, looked up): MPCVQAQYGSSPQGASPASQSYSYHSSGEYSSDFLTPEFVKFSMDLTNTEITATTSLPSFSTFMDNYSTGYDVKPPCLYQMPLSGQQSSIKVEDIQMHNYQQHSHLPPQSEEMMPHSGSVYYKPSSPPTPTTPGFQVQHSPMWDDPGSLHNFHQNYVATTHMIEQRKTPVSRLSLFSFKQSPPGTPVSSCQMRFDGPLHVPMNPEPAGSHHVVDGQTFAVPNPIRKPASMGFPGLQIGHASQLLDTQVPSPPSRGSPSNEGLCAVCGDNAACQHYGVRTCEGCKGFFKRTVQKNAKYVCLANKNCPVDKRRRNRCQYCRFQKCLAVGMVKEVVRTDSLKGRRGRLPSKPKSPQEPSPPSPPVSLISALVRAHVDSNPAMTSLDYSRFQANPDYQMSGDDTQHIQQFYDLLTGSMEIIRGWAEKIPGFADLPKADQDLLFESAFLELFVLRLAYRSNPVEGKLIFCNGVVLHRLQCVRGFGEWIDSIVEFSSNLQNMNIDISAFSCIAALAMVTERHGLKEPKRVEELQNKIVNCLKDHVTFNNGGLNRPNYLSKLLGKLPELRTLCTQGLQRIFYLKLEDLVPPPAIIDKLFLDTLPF
Sequence of Bile acid receptor (Homo sapiens) (Q96RI1 whole entry, looked up, the tested form may be a part): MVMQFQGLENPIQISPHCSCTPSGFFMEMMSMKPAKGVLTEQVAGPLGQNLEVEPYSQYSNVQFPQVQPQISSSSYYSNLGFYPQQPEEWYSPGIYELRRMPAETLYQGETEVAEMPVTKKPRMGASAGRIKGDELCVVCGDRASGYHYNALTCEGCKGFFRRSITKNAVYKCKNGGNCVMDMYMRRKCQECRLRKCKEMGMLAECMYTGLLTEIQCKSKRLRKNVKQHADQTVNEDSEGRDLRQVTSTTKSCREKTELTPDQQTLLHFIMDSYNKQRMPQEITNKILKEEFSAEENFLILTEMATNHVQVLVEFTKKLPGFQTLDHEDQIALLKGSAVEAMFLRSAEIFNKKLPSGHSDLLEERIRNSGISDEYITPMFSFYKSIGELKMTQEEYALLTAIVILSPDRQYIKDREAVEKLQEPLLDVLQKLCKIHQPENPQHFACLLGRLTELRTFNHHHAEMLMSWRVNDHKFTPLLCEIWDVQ

CCO[Si](CC)(OCC)OCC
active: [2] 160 µM
inactive: [1] | [3] | [4] | [5] | [6] | [7]

S=c1[nH][nH]c(=S)s1
inactive: [1] | [2] | [3] | [4] | [8] | [9] | [10] | [11] | [6] | [7]

CC(O)COCC(C)O (stereo unspecified)
inactive: [1] | [2] | [3] | [12] | [4] | [13] | [14] | [15] | [7]

O=S1(=O)CC=CC1
inactive: [1] | [2] | [3] | [4] | [9] | [11] | [5] | [7]

Cc1cc(O)c(C)c(C)c1O
inactive: [1] | [2] | [16] | [4] | [17] | [11] | [18] | [6] | [7]
active: [12] 21.2 µM

O=S(=O)(O)CCCN1CCOCC1
inactive: [1] | [2] | [3] | [4] | [9] | [11] | [5] | [6] | [7]

CC1(C)CC(N)CC(C)(CN)C1 (stereo unspecified)
inactive: [1] | [2] | [12] | [4] | [14] | [5] | [18] | [15] | [6] | [7]

CCCCCC1CCC(=O)O1 (stereo unspecified)
inactive: [1] | [2] | [3] | [4] | [8] | [10] | [6] | [7]

O=C(O)c1ccco1
inactive: [1] | [2] | [3] | [12] | [4] | [8] | [7]

C=C(C)C(N)=O
inactive: [1] | [2] | [3] | [4] | [9] | [17] | [5] | [18] | [7]

CC1=CCC(C(C)C)=CC1
inactive: [1] | [2] | [4] | [14] | [6] | [7]

CC(C)(C)C1CCC(O)CC1 (stereo unspecified)
inactive: [1] | [2] | [3] | [4] | [8] | [11] | [14] | [7]
active: [12] 29.2 µM

CC/C=C\CCOC(=O)C(C)C
inactive: [1] | [2] | [3] | [4] | [9] | [10] | [14] | [5] | [7]

CC(O)CN (stereo unspecified)
not listed: [13] | [17] | [18]
inactive: all other assays above

CC(C)CCOC(=O)CC(C)C
not listed: [16] | [17] | [18]
inactive: all other assays above

From PubChem BioAssay (EPA / NIEHS)
